Screening data as filed in PubChem BioAssay.
A selection: hits, their analogues and other compounds. The true share with any hit is near 4.7%.
TROY signal inh: inhibitors of TROY-driven NF-kB signaling, primary screen, Q293 LMP1-TROYcd cells, NF-kB luciferase, uHTS; inhibition, % at 10 µM; Q293 LMP1-TROYcd NF-kB luciferase reporter, 4 h; hit rate 0.98% among 360,000;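 active = compounds whose plate-normalised and pattern-corrected inhibition of the luciferase reporter signal at the single screening dose is 50% or more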
HSF-1 act: HSF-1 activators, primary screen, NIH3T3-HGL cells, MG132 stress, luminescence, single point; AID 504408, 2011; hit rate 1.7% among 300,000; NIH3T3-HGL HSF-1 luciferase reporter, 8 h; 100% = twice DMSO control signal; activation, % at 9 µM;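 active = mean replicate activation of at least 50% with a set share of replicates each reaching 50%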;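 also: 0% = median of the neutral control wells and 100% = twice that signal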
HSF1 inhib: HSF1 inhibitors in luciferase reporter cells, primary screen, cell-based, NIH3T3, luminescence; NIH3T3-HGL HSE-luciferase, MG132-induced, luminescence 8 h; stronger effect = lower value; activity change, negative = inhibition, % at 7.5 µM (by protocol); hit rate 0.77% among 300,000;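 active = more than half of replicate wells show activity change below -50%, luminescence cut by over half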;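 also: luciferase reports HSF-1 transcriptional activity via heat shock element; 0% = median of DMSO wells and -100% = zero luminescence signal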
HSP90 refold inh: HSP90 inhibitors, primary screen, cell lysate, luminescence | Heat shock protein HSP 90 (rabbit reticulocyte lysate; luciferase refolding) | Rabbit reticulocyte lysate, luciferase refolding luminescence, 3 h | inhibition, % at 5.6 µM | hit rate 0.91% among 290,000;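 active = inhibition above the screen-wide mean plus 3 SD, computed separately per campaign, cut at about 16% in these data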;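 also: 0% = DMSO wells and 100% = 60 µM geldanamycin wells; inhibitors lower the luminescence because luciferase stays unfolded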
EBV LMP1 NFkB: EBV LMP1-driven NF-kappaB luciferase reporter inhibitors, primary screen, cell-based, luminescence, single point; LMP1-induced NF-kappaB luciferase reporter cells; inhibition, % at 12.5 µM; hit rate 0.69% among 350,000; AID 504558, 2011; in the data active = inhibition above about 41%;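 also: 0% = neutral control wells and 100% = reference inhibitor control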
TWEAK Fn14 block: inhibitors of TWEAK-Fn14 signaling, primary screen, luciferase reporter cells, uHTS. TWEAK-stimulated Fn14 reporter cells, luciferase luminescence, 8 h. inhibition, % at 10 µM. hit rate 2% among 360,000; in the data active = inhibition above about 50%
Starred values were filed as active, the others as inactive; . = no result given.

SMILES	TROY signal inh	HSF-1 act	HSF1 inhib	HSP90 refold inh	EBV LMP1 NFkB	TWEAK Fn14 block
COc1ccc([C@H]2C[C@H](O)C[C@@H](CCn3cc(-c4ccccc4)nn3)O2)cc1	-6	.	.	.	.	2
CC(C)Oc1ccc(C(=O)Nc2ccc(Cl)c(S(=O)(=O)Nc3ccc(Cl)cc3)c2)cc1	55*	-2	7	-4	0	90*
COc1ccc(CCC2=NCCN2C(CC(C)C)c2nc3ccccc3[nH]2)cc1 (stereo not given)	4	.	.	.	.	-2
CC1=C(C#N)c2nc(N)c(C#N)c(C)c2/C1=C\c1ccc(-c2ccccc2C(=O)O)o1	25	-9	0	-1	30	70*
Clc1cccc(N/N=C(\Cc2nc3ccccc3[nH]2)c2ccccc2)c1	-31	70*	19	0	-20	15
CCc1nc2c(OCCC3CCCCC3)cccn2c1N(C)C(=O)c1cccs1	17	.	.	.	.	3
Fc1ccccc1CSc1nc2ccccc2[nH]1	-64	71*	33	5	-24	9
CCn1c2ccccc2c2cc(/C=N/n3cnnc3)ccc21	46	-1	-8	-3	83*	-45
CCn1c(=O)cc(SCC(=O)Nc2ccc(Cl)cc2)c2ccccc21	9	97*	32	0	2	-15
CCOC(=O)[C@]12CCCC=C1N(Cc1ccco1)C(=O)[C@H](CC(=O)NCc1cccs1)C2	-10	.	.	.	.	0
C#CCSc1nnc(-c2cccc3ccccc23)o1	-30	69*	41	-2	-12	-38
COc1ccc(Cc2c(C(C)(C)C)nc3ccc(Br)cn23)c(C)c1	93*	.	.	.	.	2
CCc1ccc(-c2nc(CS(=O)CC(=O)NCc3cccnc3)c(C)o2)cc1 (stereo not given)	-12	-78	-74*	-3	-11	-6
Nc1ccc(S(=O)(=O)Nc2nc(-c3ccccc3)cc(-c3ccccc3O)n2)cc1	7	.	.	.	-2	12
CC(C)CCNC(=O)c1ccc2c(SCC(=O)O)c3c(nc2c1)CCC3	0	-89	-86*	0	-6	0
CCOC(=O)N1CCN(C(=O)C2CCN(S(=O)(=O)c3ccc(Cl)cc3)CC2)CC1	11	0	-1	5	-2	-4
Cc1cccc(NC(=O)C[n+]2ccccc2)c1	-7	-17	8	-4	3	12
Cc1ccc(S(=O)(=O)N2C[C@H]3C(=O)C[C@@H](c4ccccc4)N(S(=O)(=O)c4cccc(C)c4)[C@H]3C[C@H]2c2ccccc2)cc1	-8	.	.	.	.	12
O=c1c(Cl)c(O)c2cccc3c4ccccc4n1c23	-29	79*	84	-2	-13	29
Cc1ccc(S(=O)(=O)NC2=C(N3CCN(c4ccccc4F)CC3)C(=O)c3ccccc3C2=O)cc1	-48	-37	-37	0	-3	-3
CC1=C(C(=O)N(C(C)C)C(C)C)CC(CC(=O)NCC2CCCCC2)C(=O)N1Cc1ccc(C(C)(C)C)cc1 (stereo not given)	35	.	.	.	.	19
CCOC(=O)Cc1csc(SCC(=O)c2c(N)n(CC(C)C)c(=O)n(C)c2=O)n1	25	-11	-12	0	10	22
O=C(O)CCCCCCCCCCP(=O)(c1ccccc1)c1ccccc1	4	-4	-8	-1	-8	-94
Cc1ccccc1N=C1SC(CC(=O)Nc2ccc3ccccc3c2)C(=O)N1Cc1ccccn1 (stereo not given)	27	57*	19	-4	-17	72*
c1ccc(CNc2c(C3CCNCC3)nc3scc(-c4ccccc4)n23)cc1	-12	.	.	.	.	7
SMILES	TROY signal inh	HSF-1 act	HSF1 inhib	HSP90 refold inh	EBV LMP1 NFkB	TWEAK Fn14 block
Cc1c(S(=O)(=O)N2CCN(C(=O)c3ccco3)CC2)c(=O)n(C)c(=O)n1C	-14	-14	-1	-5	1	6
O=C(O)c1ccccc1C(=O)NCCc1ccc(Cl)cc1	-1	11	4	2	2	7
Cc1ccc(CNC(=O)Cn2ccc3ccccc3c2=O)o1	-27	64*	13	0	-3	2
N#Cc1ccccc1COC(=O)c1ccc(Br)o1	-24	-7	-6	-1	-5	6
c1ccc(CN2CCC3CC2c2ccc(N4CCOCC4)cc23)cc1 (stereo not given)	4	.	.	.	2	1
COc1cc2c(cc1OC)C(C(=O)NC1CC1)C1c3ccccc3CCN1C2=O (stereo not given)	-8	-68	-61*	0	-4	-47
O=C(NCCc1cccc(Cl)c1)c1cc2ccccc2oc1=O	-3	278*	187	-5	4	-5
O=C(NCc1cccnc1)c1cc(C2CCCCN2S(=O)(=O)Cc2ccccc2)on1 (stereo not given)	-4	.	.	.	.	6
O=C(COc1cccc(Br)c1)Nc1ccc(N2CCOCC2)cc1N1CCOCC1	-22	.	.	.	-10	-10
CC1=NN(C(=O)c2c(Br)c(C)nn2C)C(O)(C(F)(F)F)C1 (stereo not given)	-17	4	-3	-1	-1	0
CC(=O)Nc1ccc(OCc2cn(CC(=O)c3ccc(O)cc3)nn2)cc1	0	.	.	.	1	12
O=C(Nc1ccc(Cl)cc1)Nc1nnc(CSc2ccc(Cl)cc2)s1	-1	-8	-2	3	11	64*
O=C1/C(=C/c2ccncc2)CCC/C1=C\c1ccncc1	82*	12	15	0	85*	103*
CN(C(=O)COC(=O)/C=C/c1ccccc1)C1CCS(=O)(=O)C1 (stereo not given)	-14	.	.	.	5	1
CCn1c2ccccc2c2cc(/C=N/n3c(-c4cc(C)[nH]n4)n[nH]c3=S)ccc21	37	-8	-9	3	87*	-2
COc1cccc(/C=C/c2ccc3cccc(O)c3n2)c1	50*	4	-7	-2	-4	84*
CN1CCN(Cc2c(O)ccc3cc(Br)ccc23)CC1	.	134*	112	-3	.	.
Fc1ccc(-c2csc3ncnc(N4CCc5ccccc5C4)c23)cc1	46	40	-2	4	12	26
O=C1NC[C@H](Cc2ccc(O)cc2)N(CCc2cccc(F)c2)C1=O	-2	.	.	.	.	23
O=c1[nH][nH]c(-c2ccccc2O)c1C(C[N+](=O)[O-])c1cccc(Cl)c1 (stereo not given)	2	39	14	-4	-14	20
O=C(Cn1[nH]c(=O)c2ccccc2c1=O)NC1CCCCCC1	-5	7	9	7	-9	-17
